# PubChem BioAssay
# Unmarked numbers belong to inactive results. For part of these data: Entries with a potency or affinity are not part of this list. The source made the active and inactive calls. Unless noted, the rule behind the calls is not given here.
# Columns and labels:
# [1] = antimalarial activity against Dd2 strain (AID 2302;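 active = growth inhibition above 50% at the single 2 µM test dose, taken to imply half-maximal potency below 2 µM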;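 note: 0% = DMSO untreated growth and 100% = chloroquine plus artemisinin killed control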); conditions: P. falciparum Dd2 in RBCs, LDH growth readout, 72 h; at 2 µM; stronger effect = higher value
# [2] = human hepatoma cell viability loss – ATP luminescence, cytotoxicity control for P. falciparum antimalarial project, primary screen (AID 2303;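 active = inhibition above 50%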;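 note: 0% = DMSO wells and 100% = digitonin-killed cells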); conditions: HepG2 viability, 24-48 h, at 10 µM, stronger effect = higher value
# [3] = target: L-lactate dehydrogenase (Plasmodium falciparum (isolate CDC / Honduras)) (UniProt Q27743); experiment: PfLDH activity inhibition – cell lysate, 3D7 strain, counter-screen for P. falciparum growth inhibition project (AID 2304);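 note: 0% = vehicle and 100% = reference inhibitor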; conditions: P. falciparum 3D7 crude extract, LDH APAD/NBT absorbance; at 2 µM; stronger effect = higher value
# Sequence of L-lactate dehydrogenase (Plasmodium falciparum (isolate CDC / Honduras)) (Q27743 whole entry, looked up): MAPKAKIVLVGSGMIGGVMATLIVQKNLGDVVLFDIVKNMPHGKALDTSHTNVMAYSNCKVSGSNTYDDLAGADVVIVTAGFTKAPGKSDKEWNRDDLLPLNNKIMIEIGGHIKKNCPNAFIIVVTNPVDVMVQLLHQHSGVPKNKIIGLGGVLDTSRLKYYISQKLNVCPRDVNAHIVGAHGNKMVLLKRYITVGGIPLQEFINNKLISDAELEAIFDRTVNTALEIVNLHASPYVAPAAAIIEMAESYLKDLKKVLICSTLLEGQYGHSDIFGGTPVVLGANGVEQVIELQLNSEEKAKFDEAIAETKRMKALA
# [4] = inhibition of 3D7 malaria parasite growth – strain 3D7 (AID 2306);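 note: 0% = DMSO wells and 100% = chloroquine plus artemisinin control wells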; conditions: P. falciparum 3D7 erythrocytic growth, LDH absorbance, 72 h; at 2 µM; stronger effect = higher value
# [5] = target: Calcium-dependent protein kinase 1 (Plasmodium falciparum (isolate 3D7)) (UniProt P62344); experiment: PfCDPK1 kinase inhibitors, biochemical, TCAMS library (AID 1159585; cut-off not given, nearly all actives have IC50 up to about 0.98 µM;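 note: inhibitors leave more ATP so luminescence rises with inhibition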); conditions: recombinant PfCDPK1, Kinase-Glo ATP depletion luminescence
# Sequence of Calcium-dependent protein kinase 1 (Plasmodium falciparum (isolate 3D7)) (P62344 whole entry, looked up): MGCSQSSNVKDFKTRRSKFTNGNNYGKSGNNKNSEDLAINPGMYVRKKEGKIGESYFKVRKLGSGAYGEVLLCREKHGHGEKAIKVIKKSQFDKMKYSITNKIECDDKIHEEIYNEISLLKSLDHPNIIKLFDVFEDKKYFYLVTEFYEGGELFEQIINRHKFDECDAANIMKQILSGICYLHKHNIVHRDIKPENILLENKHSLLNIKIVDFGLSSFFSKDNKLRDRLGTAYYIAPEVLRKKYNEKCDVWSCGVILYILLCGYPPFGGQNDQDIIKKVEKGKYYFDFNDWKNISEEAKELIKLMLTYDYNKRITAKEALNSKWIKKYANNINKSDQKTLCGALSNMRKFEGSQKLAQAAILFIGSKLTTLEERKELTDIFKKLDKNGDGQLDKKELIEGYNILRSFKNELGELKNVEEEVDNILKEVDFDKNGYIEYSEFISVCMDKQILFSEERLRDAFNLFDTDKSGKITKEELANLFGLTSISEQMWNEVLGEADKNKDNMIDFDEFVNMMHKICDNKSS
# [6] = target: Plasmodium falciparum protein kinase 6 (PK6, PF3D7_1337100) (UniProt Q8IDW1); experiment: PfPK6 kinase inhibitors, biochemical, TCAMS library (AID 1159586); conditions: recombinant PfPK6, Kinase-Glo ATP depletion luminescence
# Sequence of Plasmodium falciparum protein kinase 6 (PK6, PF3D7_1337100) (Q8IDW1 1-305): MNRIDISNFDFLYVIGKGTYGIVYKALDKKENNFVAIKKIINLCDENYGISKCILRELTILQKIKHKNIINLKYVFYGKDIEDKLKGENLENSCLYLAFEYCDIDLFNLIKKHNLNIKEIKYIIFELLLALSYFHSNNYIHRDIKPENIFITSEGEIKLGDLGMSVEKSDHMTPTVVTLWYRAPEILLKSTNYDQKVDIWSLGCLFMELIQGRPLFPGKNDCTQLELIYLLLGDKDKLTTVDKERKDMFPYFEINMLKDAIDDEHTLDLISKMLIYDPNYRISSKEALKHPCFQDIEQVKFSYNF
# [7] = target: Protein kinase 7 (PK7), Plasmodium falciparum 3D7 (PF3D7_0213400) (UniProt Q7YTF7); experiment: inhibition of Plasmodium PK7 catalytic activity – biochemical, TCAMS antimalarial set, Kinase-Glo luminescence (AID 1159587); conditions: recombinant PfPK7, Kinase-Glo ATP depletion luminescence
# Sequence of Protein kinase 7 (PK7), Plasmodium falciparum 3D7 (PF3D7_0213400) (Q7YTF7 1-343): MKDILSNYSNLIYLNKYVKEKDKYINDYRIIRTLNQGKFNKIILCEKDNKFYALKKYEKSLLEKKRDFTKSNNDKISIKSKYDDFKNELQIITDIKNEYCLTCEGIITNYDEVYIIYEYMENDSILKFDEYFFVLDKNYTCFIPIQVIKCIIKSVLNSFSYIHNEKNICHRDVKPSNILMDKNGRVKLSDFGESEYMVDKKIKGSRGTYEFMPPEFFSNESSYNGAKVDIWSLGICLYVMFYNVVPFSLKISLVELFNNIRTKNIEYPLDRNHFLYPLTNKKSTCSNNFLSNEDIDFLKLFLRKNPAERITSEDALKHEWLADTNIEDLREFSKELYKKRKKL
# [8] = target: Calcium-dependent protein kinase 4 (Plasmodium falciparum (isolate 3D7)) (UniProt Q8IBS5); experiment: PfCDPK4 kinase inhibitors, biochemical, TCAMS library (AID 1159588; cut-off not given, nearly all actives have IC50 up to about 0.91 µM); conditions: recombinant PfCDPK4, Kinase-Glo ATP depletion luminescence
# Sequence of Calcium-dependent protein kinase 4 (Plasmodium falciparum (isolate 3D7)) (Q8IBS5 whole entry, looked up): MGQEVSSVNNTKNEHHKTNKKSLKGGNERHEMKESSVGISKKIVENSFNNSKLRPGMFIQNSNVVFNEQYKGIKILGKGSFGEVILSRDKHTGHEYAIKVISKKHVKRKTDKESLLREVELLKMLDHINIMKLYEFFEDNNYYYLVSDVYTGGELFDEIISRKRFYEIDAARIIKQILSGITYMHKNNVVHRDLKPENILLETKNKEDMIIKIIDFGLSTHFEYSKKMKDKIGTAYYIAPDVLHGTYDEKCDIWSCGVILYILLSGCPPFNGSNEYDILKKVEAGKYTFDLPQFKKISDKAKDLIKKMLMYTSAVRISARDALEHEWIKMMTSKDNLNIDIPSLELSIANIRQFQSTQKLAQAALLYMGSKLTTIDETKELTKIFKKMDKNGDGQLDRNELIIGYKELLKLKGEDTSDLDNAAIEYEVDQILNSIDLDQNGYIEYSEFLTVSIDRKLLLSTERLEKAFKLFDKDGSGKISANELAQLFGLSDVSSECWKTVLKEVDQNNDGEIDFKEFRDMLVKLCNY
SMILES,growth inhibition [1],inhibition [2] [%],inhibition [3] [%],growth inhibition [4],outcome [5],outcome [6],outcome [7],outcome [8]
CC1=C(C(=O)Nc2cc3cn[nH]c3cc2F)C(c2ccc(Cl)c(NS(C)(=O)=O)c2)CC(=O)N1 (centres undefined),98% (active),2,-1,88% (active),inactive,inactive,inactive,inactive
CCOc1ccccc1C(=O)Nc1cccc(-c2nc3ncccn3c2C)c1,88% (active),0,-6,92% (active),inactive,inactive,inactive,inactive
Cc1ccccc1Cc1cccc(/N=C(\N)Nc2ccc(Cl)cc2)n1,56% (active),48,-7,91% (active),inactive,inactive,inactive,inactive
